High-throughput results as filed in PubChem BioAssay.
Sm TGR inh: blocks Schistosoma mansoni thioredoxin glutathione reductase. Q962Y6. 360,000 compounds, 3% hits. purified TGR, DTNB reduction, TNB absorbance 405 nm. Potency, µM (highest dose often 114 µM), most hits filed as inhibitors; active = well fitted inhibition curve with a large enough effect; inconclusive = small, poorly fitted or top-dose-only effect; inactive = no such curve, though single readings can be large or run the other way; also: nearly all actives have a fitted effect of over 60% in size
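TGR 20 nM + NADPH 100 uM (dispensed conc.), cpd preinc 15 min RT; start with NADPH (500 uM addition) then DTNB (15 mM addition). Kinetic TNB absorbance, 405 nm filter. Four-parameter Hill fit across titration.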
SARS PLP yeast: blocks SARS-CoV papain-like protease in a yeast assay. S. cerevisiae expressing SARS-CoV PLpro, growth rescue. Potency, µM (highest dose often 32.9 µM), most hits filed as activators. 330,000 compounds, 0.19% hits; calls by dose curve; also: nearly all actives have a fitted effect of over 55% in size
Numbers stand for hits; . = inactive; ? = inconclusive; / = no result given. Sampled rows, rich in hits. Any-hit rate of the full collection: about 3%.

SMILES | Sm TGR inh | SARS PLP yeast
S=C(NCc1ccco1)Nc1ccc(Br)cn1 | ? | .
FC(F)(F)c1cccc(N2CCN(Cc3nnc(-c4ccc5c(c4)OCO5)o3)CC2)c1 | . | /
Cc1nc2ccc(NC(=O)N3CCCCC3)cc2nc1C | . | .
CN(C)/N=C/C=C1\CCC/C(=C\c2ccc(F)c(F)c2)C1=O | 16µM | .
Cc1ccc(C(=O)c2cn(CC(=O)Nc3ccc(C)cc3Cl)c3nc(C)ccc3c2=O)cc1 | . | /
N#Cc1c(C#N)c(O)c2ccccc2c1O | ? | .
O=C(Nc1ccc2nc(-c3ccco3)c(-c3ccco3)nc2c1)N1CCCCCC1 | 0.71µM | .
O=C(c1ccc(F)cc1)n1nc(-c2cccnc2)nc1NCc1ccc(F)cc1 | . | /
COc1ccc(-c2onc(C)c2C)cc1S(=O)(=O)N(C)Cc1ccccc1 | . | /
CC(CCc1ccccc1)NC(=O)COC(=O)c1ccc(S(C)(=O)=O)c([N+](=O)[O-])c1 (stereo not drawn) | 1.8µM | .
Cc1ccc(NC2CC(=O)N(Cc3ccccc3)C2=O)cc1 (stereo not drawn) | . | .
S=C(NCc1ccco1)Nc1cc(-c2ccccc2)[nH]n1 | 15.8µM | .
CCc1nnc(NC(=O)c2nc(S(=O)(=O)Cc3cccc(C)c3)ncc2Cl)s1 | 16µM | .
Cc1cccc(CS(=O)(=O)Cc2ccc(C(=O)NC(C)c3ccccc3)o2)c1 (stereo not drawn) | ? | .
O=C(O)c1ccc(N2Cc3ccccc3C2)cc1O | ? | .
Cc1ccc(C)c(NC(=O)Cn2c(=O)n(-c3ccccc3C)c(=O)c3c2c2cc(C)ccc2n3C)c1 | . | /
Cc1ccc(C(=O)Nc2nnc(CC(=O)N/N=C/c3ccc(O)c(O)c3)s2)cc1 | 44.7µM | .
c1ccc2c(c1)CCN(c1ncnc3nc[nH]c13)C2 | . | .
COc1cc(OC)c(NC(=O)CN(C)S(=O)(=O)c2ccc3c(c2)CCCC(=O)N3)cc1Cl | . | /
CCSc1nc2sc3c(c2c(=O)[nH]1)CCCC3 | . | .
CCOc1ccc(S(=O)(=O)N2CCC(c3ccncc3)CC2)cc1 | . | /
Cc1c(NC(=O)/C(C#N)=C/c2ccccc2)c(=O)n(-c2ccccc2)n1C | . | .
Cc1ccc(NC(=O)C(=O)NCc2ccc(Cl)cc2)cc1 | . | /
COc1cc(OC)cc(-c2cc3ncccc3cn2)c1 | . | .
COc1ccc(N=Cc2cc(Cc3ccccc3Cl)cc([N+](=O)[O-])c2O)cc1OC | . | .
SMILES | Sm TGR inh | SARS PLP yeast
Cc1cccc(NC(=O)C2CCN(c3nc4ccccc4[nH]3)CC2)c1C | . | /
Cc1cccc(NC(=O)c2c(N)sc3c2CCC(C)C3)c1 (stereo not drawn) | . | /
O=C(Nc1ccc(N2CCOCC2)cc1)c1cc(-n2cnnc2)ccc1Cl | . | .
c1ccc(Nc2ccccn2)cc1 | . | .
CCOC(=O)c1cnc2c(ccc3ccccc32)c1Nc1ccc(N(C)C)cc1 | . | /
Cc1nc(SCc2ccc(O)c([N+](=O)[O-])c2)n[nH]1 | . | .
COc1cccc(OC)c1-c1nn2c(-c3cc(-c4ccccc4)n[nH]3)nnc2s1 | 13µM | .
COc1cccc(-c2nnc3sc(-c4ccccc4)nn23)c1 | . | .
CCOC(=O)N1CC=C2C(C#N)=C(N)C(C#N)(C#N)[C@H](c3cccs3)C2C1 (stereo partly drawn) | . | .
COc1ccc(-n2nc(C(=O)N3CCCC(C)C3)c3c4ccccc4n(C)c3c2=O)cc1 (stereo not drawn) | . | /
CC1C/C(=C/c2cccs2)C(=O)/C(=C/c2cccs2)C1 (stereo not drawn) | . | .
Cc1nc(-c2ccccc2)sc1-c1ccc(SCC(=O)NCc2ccccc2Cl)nn1 | . | /
CCOC(=O)c1c(C)[nH]c(CCC(=O)Nc2ccc(Cl)cc2C)c1C | . | /
C[N+]1(C)CCC(=C2c3ccccc3CC(=O)c3sccc32)CC1 | 28µM | .
CCOC(=O)C1CCCN(C(=O)CCc2nnc(-c3ccc(C(C)=O)s3)o2)C1 (stereo not drawn) | 16µM | .
COC(=O)c1scc(C)c1NC(=O)/C=C/C(=O)O | 1.41µM | .
Cn1c(=O)n(C)c2cc(N3CCCCC3)c(NC(=O)c3ccc(Cl)cc3)cc21 | . | /
Cc1cc2c(C(C)C)c(O)c(O)c(C=O)c2c(O)c1-c1c(C)cc2c(C(C)C)c(O)c(O)c(C=O)c2c1O | 50µM | 10µM
CCCn1c(CCC(=O)Nc2cc(C(=O)OC)cc(C(=O)OC)c2)nc2cccnc21 | . | /
COC(=O)CNC(c1ccccc1)c1cc(Br)ccc1NC(=O)CCN1CCOCC1 (stereo not drawn) | 8.9µM | .
N#Cc1cnn(-c2nc(SCc3ccccc3)nc3sc4c(c23)CCCC4)c1N | . | .
CCN1C(=O)/C(=C\c2ccc(-c3cccc(C(=O)OC)c3)o2)SC1=Nc1ccc(C(=O)O)cc1 | . | .
O=C(CC(c1ccccc1)C1CCCCC1=O)c1ccco1 (stereo not drawn) | ? | .
CNc1sc(C(=O)c2ccccc2F)c(N)c1-c1nc2ccccc2s1 | 25µM | .
CS(=O)(=O)c1ccc(C(=O)OCC(=O)NC(=O)C2COc3ccccc3O2)cc1[N+](=O)[O-] (stereo not drawn) | / | .
SMILES | Sm TGR inh | SARS PLP yeast
CCc1nnc(NC(=O)c2nc(SCc3ccccc3F)ncc2Cl)s1 | . | /
Cn1c(=O)c([N+](=O)[O-])c(-n2ccnc2)c2ccccc21 | 35µM | .
Cc1ccc(/C=C/C(=O)N2CCc3ccccc32)o1 | 45µM | .
CCN1CCN(C2=C(NS(=O)(=O)c3ccccc3)C(=O)c3ccccc3C2=O)CC1 | ? | .
CCN(CC)CCN1C(=O)C(O)=C(C(=O)c2ccco2)C1c1ccccn1 (stereo not drawn) | 45µM | .
Cc1nnc(SCc2nc3sc4c(c3c(=O)[nH]2)CCCC4)n(N)c1=O | 14µM | .
Cc1ccc(N=Cc2cc(Cc3ccccc3Cl)cc([N+](=O)[O-])c2O)c(O)c1 | 11µM | .
Cc1ccc(N/C=C(\C2OC(=O)c3ccccc32)[N+](=O)[O-])c(C)c1 (stereo not drawn) | ? | .
CS/C(=C\[N+](=O)[O-])Nc1ccc(OC(F)(F)F)cc1 | 0.282µM | .
CC(=O)c1ccc(N2CCN(c3ncnc4onc(-c5ccc(Cl)cc5)c34)CC2)cc1 | . | /
Cc1c(NC(C)c2cc(Cl)ccc2O)c(=O)n(-c2ccccc2)n1C (stereo not drawn) | ? | .
CCOC(=O)c1ccc2c(c1)C1C=CCC1C(C(=O)O)N2 (stereo not drawn) | 7.9µM | .
Cc1ccc(CCNC(=O)Cn2ncc3c([nH]c4ccc(C)cc43)c2=O)cc1 | . | /
O=C(NCc1ccccc1Cl)c1cc2cccc3c2n1CCS3 | . | /
CCCN1C(=O)C2(c3ccccc31)c1c(oc3ccccc3c1=O)C(=O)N2CCO (stereo not drawn) | . | /
O=[N+]([O-])c1cc(/C=N/Nc2nc3ccccc3[nH]2)c(O)cc1O | . | 16µM
O=C(O)c1ccc(NC2CC(=O)N(Cc3ccccc3)C2=O)cc1 (stereo not drawn) | 28µM | .
CCCCOc1cccc(C(=O)O)c1 | . | .
Cc1cc(C)c(NC(=O)Cn2c(=O)n(-c3cccc(C(F)(F)F)c3)c(=O)c3c(C)c(C)sc32)c(C)c1 | . | /
